# C diff growth: C. difficile growth inhibitors, primary screen, HTS; growth activity, negative = inhibition, % at 16 µg/mL (by protocol); 86,000 compounds, 0.25% hits; AID 1259249, 2017; Clostridium difficile clinical isolate growth, OD600, 24 h; stronger effect = lower value;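 active = mean growth activity at or below -80% and every replicate also at or below -80%; inconclusive = mean at or below -80% but some replicate above -80%; inactive = mean growth activity above -80%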;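 note: 0% = DMSO wells and -100% = levofloxacin 16 µg/mL wells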
# T cruzi growth-1: T. cruzi intracellular proliferation inhibitors, primary screen, cell-based, beta-gal Tulahuen parasites, NIH3T3 host, luminescence. T. cruzi beta-gal in NIH3T3, GalScreen luminescence, 90 h. inhibition, % at 8.34 µM. 77,000 compounds, 5.9% hits. AID 624255, 2012;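 active = mean inhibition above about 93%, with at least 55% of replicates each passing it, limit read from the data, passing the limit was not always enough; inconclusive = only one of those two conditions holds; inactive = neither condition holds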
# Pf Dd2 growth: P. falciparum Dd2 growth inhibitors, primary screen, SYBR Green fluorescence, single dose replicates | 94,000 compounds, 2.3% hits | 72 h; stronger effect = lower value | activity change, % at 10 µM; in the data active = activity change below about -80%; inconclusive = no clear call, values can overlap the other calls
# T cruzi growth-2: T. cruzi intracellular proliferation inhibitors, confirmation, cell-based, NIH3T3 host, beta-gal parasite, luminescence, cherry-pick | inhibition, % at 8.35 µM | T. cruzi beta-gal in NIH3T3, GalScreen luminescence, 90 h | AID 651739, 2012 | shares compounds with T cruzi growth-1 | 5,600 compounds, 72% hits;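 active = mean replicate inhibition above about 95% and at least 55% of replicates individually reaching it, limit read from the data; inconclusive = only one of the two criteria is met; inactive = neither criterion is met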
# T cruzi growth-3: inhibitors of intracellular T. cruzi replication, confirmation, NIH3T3 host cells, beta-gal parasites, cherry-pick, set 2 | inhibition, % at 2.09 µM | AID 651740, 2012 | shares compounds with T cruzi growth-1 | T. cruzi beta-gal in NIH3T3, GalScreen luminescence, 90 h | 5,600 compounds, 21% hits;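 active = mean inhibition above about 95%, with at least 55% of replicates also reaching it, limit read from the data; inconclusive = meets just one of the two conditions; inactive = meets neither condition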;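 note: plate controls were neutral control median for no effect and positive control median for full effect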
# NIH3T3 tox: cytotoxicity in mouse NIH/3T3 fibroblasts, confirmation, cytotoxicity control for T. cruzi proliferation inhibitor project, cell-based, cherry-pick, single point; shares compounds with T cruzi growth-1; NIH/3T3 viability, CellTiter-Glo ATP luminescence, 90 h; cytotoxicity (signal decrease), % at 8.35 µM; 5,600 compounds, 14% hits; AID 651742, 2012;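 active = mean signal decrease across replicates above about 35% based on untreated-well scatter, with enough replicates individually passing, limit read from the data; inconclusive = no rule stated though some were filed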;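 note: 0% = median of neutral control wells and 100% = median of positive control wells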
# 3T3 cytotox 2: NIH/3T3 fibroblast cytotoxicity, confirmation, cytotoxicity control, cell-based, cherry-pick, single point, set 2; NIH/3T3 viability, CellTiter-Glo ATP luminescence, 90 h; inhibition, % at 24.9 µM; shares compounds with T cruzi growth-1; 5,600 compounds, 56% hits; AID 651744, 2012;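 active = mean loss of cell viability signal at or above a set limit, and enough replicates individually reaching it; inconclusive = meets only the mean limit or only the replicate share; inactive = meets neither condition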;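 note: 0% = median of neutral control wells and 100% = median of positive control wells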
# The depositor's hits bear a star; ? = inconclusive; nt = no result shown. This is a sample that favours compounds with a hit; in the whole collection about 6.7% have one here.
SMILES,C diff growth,T cruzi growth-1,Pf Dd2 growth,T cruzi growth-2,T cruzi growth-3,NIH3T3 tox,3T3 cytotox 2
C[C@H](CO)N1C[C@H](C)[C@@H](CN(C)C(=O)c2ccccc2)OCCCC[C@H](C)Oc2ccc(NC(=O)Nc3ccc(C(F)(F)F)cc3)cc2C1=O,-1,-56,58,nt,nt,nt,nt
CCCC#Cc1ccc2c(c1)O[C@H](CN(C)Cc1ccncc1)[C@@H](C)CN([C@H](C)CO)S2(=O)=O,5,118*,-60,98*,?,37*,104*
Cc1ccc(S(=O)(=O)N(C)C[C@H]2OCCCC[C@H](C)Oc3ccc(N(C)C)cc3C(=O)N([C@H](C)CO)C[C@H]2C)cc1,3,76,-19,nt,nt,nt,nt
N#Cc1cccc(-c2ccc([C@@H]3[C@H](CO)N4CCCCN(C(=O)Nc5ccc(F)cc5)C[C@@H]34)cc2)c1,73,94,8,nt,nt,nt,nt
C[C@@H]1CN([C@@H](C)CO)S(=O)(=O)c2ccc(-c3ccncc3)cc2O[C@@H]1CN(C)Cc1cccnc1,2,68,3,nt,nt,nt,nt
COc1ccc(CN(C)C[C@H]2Oc3ccc(NS(=O)(=O)c4ccc(C)cc4)cc3C(=O)N([C@H](C)CO)C[C@@H]2C)cc1,1,74,10,nt,nt,nt,nt
Cc1ccc(-c2ccc3c(c2)O[C@H](CN(C)Cc2cccnc2)[C@@H](C)CN([C@@H](C)CO)S3(=O)=O)cc1,-3,119*,-83*,106*,97*,50*,105*
CCNC(=O)C[C@@H]1CC[C@H]2[C@@H](COc3ccc(NC(=O)c4ccc(F)cc4)cc3C(=O)N2C)O1,8,6,-2,nt,nt,nt,nt
C[C@@H]1CCCCO[C@H](CN(C)CC2CCCCC2)[C@H](C)CN([C@H](C)CO)C(=O)c2cc(NC(=O)c3ccccc3)ccc2O1,2,118*,-77,114*,65,15,105*
C[C@@H]1CN([C@@H](C)CO)C(=O)c2cc(-c3cccc(F)c3)cnc2O[C@@H]1CN(C)C(=O)c1ccccn1,-3,nt,19,nt,nt,nt,nt
COc1ccccc1S(=O)(=O)N[C@@H]1CC[C@H](CC(=O)NCc2cccc(F)c2)O[C@@H]1CO,nt,1,-4,nt,nt,nt,nt
C[C@H]1CCCCO[C@H](CN(C)C(=O)Cc2ccccc2)[C@@H](C)CN([C@@H](C)CO)C(=O)c2cc(NC(=O)Nc3ccc(F)cc3)ccc2O1,-4,101*,-51,106*,-42,-16,20
Cc1ccc(S(=O)(=O)N(C)C[C@@H]2OCCCC[C@H](C)Oc3ccc(NS(=O)(=O)c4cccs4)cc3C(=O)N([C@@H](C)CO)C[C@H]2C)cc1,nt,106*,-55,?,8,3,24
COc1ccccc1C#Cc1ccc2c(c1)O[C@H](CN(C)Cc1ccncc1)[C@H](C)CN([C@@H](C)CO)S2(=O)=O,-5,130,-75,nt,nt,nt,nt
COc1ccc(S(=O)(=O)N(C)C[C@H]2OCCCC[C@@H](C)Oc3ccc(NC(=O)C4CCCCC4)cc3C(=O)N([C@H](C)CO)C[C@@H]2C)cc1,2,37,-44,nt,nt,nt,nt
C[C@@H]1CCCCO[C@@H](CN(C)S(=O)(=O)c2ccccc2)[C@H](C)CN([C@@H](C)CO)C(=O)c2cc(NS(=O)(=O)c3ccc(Cl)cc3)ccc2O1,-8,116*,-1,101*,78,-6,-6
C[C@@H]1CN([C@H](C)CO)C(=O)c2cc(NS(=O)(=O)c3ccc(F)cc3)ccc2O[C@@H](C)CCCCO[C@@H]1CN(C)Cc1ccncc1,-5,nt,-32,nt,nt,nt,nt
CC(C)NC(=O)Nc1ccc2c(c1)C(=O)N([C@H](C)CO)C[C@@H](C)[C@@H](CN(C)Cc1ccc3c(c1)OCO3)OCCCC[C@H](C)O2,2,-1,-21,nt,nt,nt,nt
CC(C)NC(=O)N(C)C[C@@H]1OCCCC[C@@H](C)Oc2ccc(NC(=O)C3CCCCC3)cc2C(=O)N([C@H](C)CO)C[C@@H]1C,10,16,-10,nt,nt,nt,nt
O=C(c1ccccc1)N1CC[C@@H]2[C@H]1c1cc(C#Cc3ccccc3F)ccc1N[C@@H]2CO,72,104*,-15,112*,40,-22,8

# Assay outcomes as filed in PubChem.
